Reference: PubChem BioAssay (NCATS)
Values joined by “and” are separate entries in the source; they are usually repeats but may differ in a detail not shown here. Equal entries are not always repeated. Records with an inconclusive call do not appear. More than one record can exist for a structure, and the calls need not agree. Active and inactive are the calls of the source. Unless noted, calls follow the shape of the dose curve; as a rule, active = well fitted curve in either direction with a large enough effect (not every such curve was filed as active); inconclusive = small, poorly fitted or top-dose-only effect, or another doubt; inactive = flat fitted curve, though single readings scatter.

Key:
[1] = AP1 Signaling Pathway (AID 357); details: ME-180 AP-1-bla reporter, EGF-induced, beta-lactamase ratio, 5 h;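 also: ME-180 reporter cells stimulated with EGF at its EC50 level; % is scaled to controls: 0 for no effect and ±100 for the full control effect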
Method in brief: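 Modulation of EGF-driven AP-1 transcription was assessed with a beta-lactamase reporter in ME-180 cells. Compound and EC50 EGF were co-incubated 5 hours at 37 °C before 2.5-hour CCF4 loading at room temperature and dual-emission reading.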

[2] = biological target: Cytochrome P450 1A2 (Homo sapiens) (UniProt P05177); test: p450-cyp1a2 (AID 410; calls by dose curve; also: potency is read from the fitted curve at half-maximal effect;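 as to activity change, negative = inhibition: -100% = full effect of reference inhibitor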); details: recombinant CYP1A2, luciferin-ME demethylation, luminescence; series mostly up to 57 µM
Cytochrome P450 1A2 (Homo sapiens), sequence (P05177 whole entry, looked up): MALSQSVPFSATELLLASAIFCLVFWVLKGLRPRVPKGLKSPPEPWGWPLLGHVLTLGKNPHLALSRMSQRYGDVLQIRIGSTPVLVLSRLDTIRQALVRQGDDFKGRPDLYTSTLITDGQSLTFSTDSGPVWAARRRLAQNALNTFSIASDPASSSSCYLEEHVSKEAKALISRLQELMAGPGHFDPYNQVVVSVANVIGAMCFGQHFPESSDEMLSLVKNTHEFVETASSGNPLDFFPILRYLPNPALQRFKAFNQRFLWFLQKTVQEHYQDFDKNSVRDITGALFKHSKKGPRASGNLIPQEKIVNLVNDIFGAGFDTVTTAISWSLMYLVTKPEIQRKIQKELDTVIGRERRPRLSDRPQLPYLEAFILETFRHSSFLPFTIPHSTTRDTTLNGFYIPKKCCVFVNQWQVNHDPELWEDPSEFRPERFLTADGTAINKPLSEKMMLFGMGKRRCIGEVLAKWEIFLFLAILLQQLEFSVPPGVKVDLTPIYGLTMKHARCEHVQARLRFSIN
Method in brief: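 Luminescent readout of luciferin formed from Luciferin-ME by human CYP1A2; data normalized against complete inhibition by 57 uM furafylline. Enzyme 20nM, substrate 100uM at Km, 100mM KPO4 buffer, 60 min reaction at room temperature.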

[3] = NFAT Signaling Pathway (AID 444); details: Jurkat NFAT-bla M1, carbachol, beta-lactamase ratio, 5 h;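 also: carbachol stimulus at about its EC50 of 1 µM final; % is scaled to controls: 0 for no effect and ±100 for the full control effect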
Method in brief: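 Jurkat cells with NFAT-driven β-lactamase reporter and co-expressed M1 receptor, stimulated with carbachol (final 1 uM, ~EC50), compound titration, 5 h at 37 °C. CCF4 loaded 1 h at RT; 460/530 nm ratio gave %activity and AC50.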

[4] = Stat Signaling Pathway (AID 446); details: ME-180 SIE beta-lactamase reporter, IL-6 stimulated, 5 h; series mostly up to 17.2 µM;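 also: ME-180 cervical cancer cells given 40 pM IL-6 alongside compound; SIE-controlled beta-lactamase reporter measured as 460/530 nm FRET emission ratio; % is scaled to controls: 0 for no effect and ±100 for the full control effect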
Method in brief: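 Screening format detects activators and inhibitors alike: ME-180 SIE-bla cells stimulated at 40 pM IL-6 for 5 hrs with compound, then dual-emission beta-lactamase read at 405 nm excitation.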

[5] = biological target: Glucocorticoid receptor (Homo sapiens) (UniProt P04150); test: GR-GFP Redistribution (AID 450;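 active = compounds whose dose series gives a full or clear partial fitted curve of increased nuclear translocation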; also: potency is read from the fitted curve at half-maximal effect); details: U2OS GR-GFP nuclear translocation, laser cytometry, 2 h
Glucocorticoid receptor (Homo sapiens), sequence (P04150 whole entry, looked up, the tested form may be a part): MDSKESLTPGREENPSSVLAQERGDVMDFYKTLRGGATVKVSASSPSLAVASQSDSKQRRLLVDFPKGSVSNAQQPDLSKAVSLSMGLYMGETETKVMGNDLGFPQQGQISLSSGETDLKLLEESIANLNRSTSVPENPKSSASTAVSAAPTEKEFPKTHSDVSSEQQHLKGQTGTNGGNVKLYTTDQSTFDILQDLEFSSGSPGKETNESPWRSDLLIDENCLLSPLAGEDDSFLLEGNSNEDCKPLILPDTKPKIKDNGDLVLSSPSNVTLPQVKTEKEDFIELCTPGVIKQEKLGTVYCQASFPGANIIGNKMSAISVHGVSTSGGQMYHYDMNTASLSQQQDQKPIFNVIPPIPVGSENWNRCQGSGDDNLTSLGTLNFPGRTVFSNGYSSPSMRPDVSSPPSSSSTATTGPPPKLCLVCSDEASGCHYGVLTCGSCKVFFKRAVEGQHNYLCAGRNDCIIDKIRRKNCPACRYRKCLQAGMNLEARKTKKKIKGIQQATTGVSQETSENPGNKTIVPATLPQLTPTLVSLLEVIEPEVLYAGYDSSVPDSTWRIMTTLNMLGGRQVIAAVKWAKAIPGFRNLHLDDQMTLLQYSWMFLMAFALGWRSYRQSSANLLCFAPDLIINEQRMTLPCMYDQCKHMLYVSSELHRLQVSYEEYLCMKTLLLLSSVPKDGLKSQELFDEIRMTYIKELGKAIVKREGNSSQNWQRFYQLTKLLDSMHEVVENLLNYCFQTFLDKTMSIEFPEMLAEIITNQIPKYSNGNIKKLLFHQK

[6] = biological target: Glucocorticoid receptor (Homo sapiens) (UniProt P04150); test: GR-EFC Redistribution (AID 451; calls by dose curve; also: potency is read from the fitted curve at half-maximal effect); details: CHO-K1 GR-EFC translocation, beta-gal luminescence, 2 h
Method in brief: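 CHO-K1 cells expressing nuclear EA and GR-ED fragments of b-gal; compounds titrated up to 46 uM final, 2 h at 37 C. GR nuclear translocation read as complemented b-gal luminescence after 1 h RT detection.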

[7] = biological target: Mitogen-activated protein kinase 10 (Mus musculus) (UniProt Q61831); test: JNK3 AlphaScreen Assay (AID 530); details: JNK3 lysate, c-Jun phosphorylation; series mostly up to 57.1 µM;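 also: kinase came from lysate of stimulated human HepG2 cells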; also: potency is read from the fitted curve at half-maximal effect;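 as to activity change, negative = inhibition: signal reports phosphorylation of biotinylated GST-cJun 1-79 at Ser73 with 10 µM ATP; % is scaled to controls: 0 for no effect and ±100 for the full control effect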
Method in brief: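 Pre-activated (IL-1β/TNFα) JNK3 in HepG2 lysates phosphorylates biotin-GST-cJun(1-79), 10 uM ATP; anti-phospho-cJun(Ser73) AlphaScreen read at room temperature, pH 7.6 Tris buffer. Compounds pre-incubated 15 min as titrations.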

[8] = biological target: Lysosomal acid glucosylceramidase (Homo sapiens) (UniProt P04062); test: Glucocerebrosidase-p2 (AID 348; in the data active = potency below about 10 µM; also: potency is read from the fitted curve at half-maximal effect); details: purified GBA, blue fluorogenic substrate, 40 min
Lysosomal acid glucosylceramidase (Homo sapiens), sequence (P04062 whole entry, looked up): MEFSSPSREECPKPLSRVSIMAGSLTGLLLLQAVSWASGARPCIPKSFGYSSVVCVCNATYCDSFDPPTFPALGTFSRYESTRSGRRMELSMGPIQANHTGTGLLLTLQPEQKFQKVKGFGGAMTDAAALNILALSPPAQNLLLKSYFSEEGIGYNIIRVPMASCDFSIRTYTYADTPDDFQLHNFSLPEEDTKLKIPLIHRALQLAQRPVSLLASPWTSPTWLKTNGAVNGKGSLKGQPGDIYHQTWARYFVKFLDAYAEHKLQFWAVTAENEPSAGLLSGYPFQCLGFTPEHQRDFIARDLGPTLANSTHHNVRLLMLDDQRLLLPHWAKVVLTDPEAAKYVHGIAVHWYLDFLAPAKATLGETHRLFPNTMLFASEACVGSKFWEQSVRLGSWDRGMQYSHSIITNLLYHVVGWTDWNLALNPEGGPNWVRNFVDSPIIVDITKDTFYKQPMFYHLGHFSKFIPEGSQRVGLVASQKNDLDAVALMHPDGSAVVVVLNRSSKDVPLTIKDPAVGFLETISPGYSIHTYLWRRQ
Method in brief: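 Compounds titrated from 0.6 nM upwards against 0.2 nM enzyme in pH 5.9 citric acid/KH2PO4, taurocholate, tween-20; blue fluorogenic substrate 80 uM, 40 min room temperature, stopped and read Ex 365/Em 440 for AC50.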

SMILES | activity change, negative = inhibition ([1]; at 17.2 µM (top of the series)) | activity change, negative = inhibition ([1]; at 38 µM (top of the series)) | Potency [2] | activity change, negative = inhibition ([3]; at 17.2 µM (top of the series)) | activity change, negative = inhibition ([3]; at 38 µM (top of the series)) | outcome [4] | Potency [5] | Potency [6] | Potency [7] | Potency [8] | activity change, negative = inhibition ([1]; at 7.69 µM (top of the series)) | activity change, negative = inhibition ([3]; at 7.69 µM (top of the series))
CCN(CC)CCNC(=O)c1ccc(NC(C)=O)cc1 | -5.32% (inactive) | 9.43% (inactive) | inactive | -13.8% (inactive) | -8.68% (inactive) | inactive | > 46 µM (inactive) and > 20.6 µM (inactive) | > 46 µM (inactive) | – | – | – | –
NC(N)=NC(=O)Cc1c(Cl)cccc1Cl | 3.24% (inactive) | 6.16% (inactive) | inactive | 3.14% (inactive) | 2.06% (inactive) | inactive | > 46 µM (inactive) and > 20.6 µM (inactive) | > 46 µM (inactive) and > 20.6 µM (inactive) | inactive | – | – | –
CC1=NS(=O)(=O)c2cc(Cl)ccc2N1 | 5.8% (inactive) and -6.56% (inactive) | -8.76% (inactive) | 7.94 µM (active) and 3.16 µM (active) and 2 µM (active) | – | – | inactive | > 46 µM (inactive) and > 20.6 µM (inactive) | > 46 µM (inactive) and > 20.6 µM (inactive) | inactive | – | – | –
O=C1NCN(c2ccccc2)C12CCN(CCCC(c1ccc(F)cc1)c1ccc(F)cc1)CC2 | -2.84% (inactive) | 1.17% (inactive) | 12.6 µM (active) | – | – | inactive | > 46 µM (inactive) and > 20.6 µM (inactive) | > 46 µM (inactive) and > 20.6 µM (inactive) | inactive | – | – | –
CCCOc1ccccc1-c1nc2n[nH]nc2c(=O)[nH]1 | -18.5% (inactive) | -7.91% (inactive) | 5.01 µM (active) and 3.98 µM (active) | – | – | inactive | > 46 µM (inactive) and > 20.6 µM (inactive) | > 46 µM (inactive) and > 20.6 µM (inactive) | inactive | – | – | –
O=C(O)CP(=O)(O)O | – | 7.05% (inactive) | inactive | – | 3.66% (inactive) | inactive | > 46 µM (inactive) | > 46 µM (inactive) and > 9.22 µM (inactive) | inactive | > 11.4 µM (inactive) | 0.401% (inactive) | -1.52% (inactive)
Cc1ccc(=O)n(-c2ccccc2)c1 | – | -0.00383% (inactive) | inactive and 31.6 µM (active) | – | 14.9% (inactive) | inactive | – | – | 12.6 µM (active) | – | – | –
C[C@]12CCC(=O)C=C1CC[C@@H]1[C@@H]2CC[C@@]2(C)[C@H]1CC[C@]2(O)C(=O)CO | 14.7% (inactive) | – | – | 2.94% (inactive) | – | inactive | 0.0458 µM (active) | – | – | – | – | –
CN(C)[C@@H]1C(=O)C(C(N)=O)=C(O)[C@@]2(O)C(=O)C3=C(O)c4c(O)ccc(Cl)c4[C@@H](O)[C@H]3C[C@@H]12 | -3.11% (inactive) | – | – | 0.847% (inactive) | – | inactive | > 20.6 µM (inactive) | – | – | – | – | –
